Screens deposited in PubChem by several laboratories.
Only some compounds are listed: those with a hit (about 1.6% of all), similar ones and a draw of the others.
VLA-4 inh = inhibition in a human VLA-4 binding assay; VLA-4 expressing cells, ligand binding flow cytometry; inhibition, % (about 7 µM as worked out from the volumes in the protocol); hit rate 0.2% among 330,000; AID 2557; in the data active means inhibition above about 50%
CendR NRP1 mod = alters CendR peptide binding to human NRP-1. O14786. FAM-RPARPAR peptide binding to NRP-1, fluorescence polarization. inhibition, % at 25 µM. hit rate 0.85% among 360,000;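 active means inhibition or corrected inhibition above about 18%, plus a signal ratio from 0.5 to 1.5, limit read from the data, passing the limit was not always enough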
Target sequence (O14786 whole entry, looked up): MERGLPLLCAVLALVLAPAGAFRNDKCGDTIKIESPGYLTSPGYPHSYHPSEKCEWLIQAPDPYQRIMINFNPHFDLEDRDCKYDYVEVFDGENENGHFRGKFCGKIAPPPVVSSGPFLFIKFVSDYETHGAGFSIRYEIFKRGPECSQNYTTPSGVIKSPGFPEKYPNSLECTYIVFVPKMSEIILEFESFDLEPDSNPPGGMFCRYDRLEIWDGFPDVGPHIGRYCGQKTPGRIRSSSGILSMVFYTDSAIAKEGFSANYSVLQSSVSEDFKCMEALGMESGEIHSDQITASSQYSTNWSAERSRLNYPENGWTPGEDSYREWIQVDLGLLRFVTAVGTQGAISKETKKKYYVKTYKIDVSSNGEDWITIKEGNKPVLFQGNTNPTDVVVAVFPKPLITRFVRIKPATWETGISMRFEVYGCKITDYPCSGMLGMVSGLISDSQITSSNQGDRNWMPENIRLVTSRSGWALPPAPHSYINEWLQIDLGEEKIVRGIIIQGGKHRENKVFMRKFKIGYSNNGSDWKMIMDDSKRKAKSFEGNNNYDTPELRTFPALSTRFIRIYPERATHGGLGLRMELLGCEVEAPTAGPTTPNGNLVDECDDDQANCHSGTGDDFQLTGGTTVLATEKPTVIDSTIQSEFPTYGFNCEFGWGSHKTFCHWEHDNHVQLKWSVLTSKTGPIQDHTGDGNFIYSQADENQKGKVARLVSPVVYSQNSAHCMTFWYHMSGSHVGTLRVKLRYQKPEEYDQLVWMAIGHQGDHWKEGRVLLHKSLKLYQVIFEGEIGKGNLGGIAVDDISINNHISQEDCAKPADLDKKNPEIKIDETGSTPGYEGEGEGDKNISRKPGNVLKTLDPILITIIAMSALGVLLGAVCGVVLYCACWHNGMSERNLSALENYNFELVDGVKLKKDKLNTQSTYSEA
ATG4B inhibitor = inhibitors of human ATG4B cysteine protease | Q9Y4P1 | ATG4B cleavage of LC3-PLA2, NBD-HPC fluorescence, 1 h | inhibition, % at 8.33 µM | hit rate 0.51% among 340,000 | AID 504462; in the data active means inhibition above about 40%
PKA-R2B activ = activators of human PKA-R2B complex. P22694+P31323. PKA-R2B holoenzyme dissociation, Cy5-IP20 fluorescence polarization; R2B truncated from residue 108, S112A mutant; 0% DMSO only, 100% 113 µM cGMP. activation, % at 11.4 µM. hit rate 0.079% among 340,000. AID 504700;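 active means activation above a cutoff set at the mean over all compounds plus 3 SD, cut at about 18% in these data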;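 further: higher means more holoenzyme dissociation and a rise in polarization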
PKA-R1A activ = activates the PKA-R1A holoenzyme complex | P00514+P68181 | PKA-R1A dissociation, Cy5-IP20 fluorescence polarization; scaled: DMSO 0%, 113 µM cGMP 100% | activation, % at 11.4 µM | hit rate 0.083% among 340,000;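 active means percent activation above the mean of all tested compounds plus 3 SD, cut at about 19% in these data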;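 further: higher means more PKAc released from R1A so a rise in polarization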
An asterisk follows results filed as active; · = not tested or not shown; ! = a repeat was not active.

SMILES	VLA-4 inh	CendR NRP1 mod	ATG4B inhibitor	PKA-R2B activ	PKA-R1A activ
Cc1noc(C)c1S(=O)(=O)Nc1ccc(C(C)C)cc1	4	18*	-3	0	-10
CC1CC(=O)Nc2cc([N+](=O)[O-])ccc2N1 (stereo not drawn)	6	32*	2	6	8
Cc1c(C(=O)/C=C/N(C)C)nnn1-c1ccc(F)c(Cl)c1	7	38*	-4	·	·
COCCCNC(=O)C1Cc2cc(S(=O)(=O)N3CCCC3)ccc2N1C(C)=O (stereo not drawn)	6	-3	8	-4	0
Cc1ccc(S(=O)(=O)NCC(=O)N(c2ccccc2)C(C(=O)NCc2ccccc2)c2ccco2)cc1 (stereo not drawn)	13	29*	-1	-14	-8
O=C1CC[C@@H](OCc2ccccc2)CCN1CC[C@H](Sc1ccccc1)c1ccccc1	7	29*	9	3	-8
O=C(c1cc2ccccc2o1)N1CCN(S(=O)(=O)c2c(F)cccc2F)CC1	8	33*	-7	-2	2
Cc1ccc2c(C)c(C(=O)NCc3ccc(S(N)(=O)=O)cc3)oc2c1C	5	9	-16	2	-17
CCCCN(C)C(=O)c1sc(=O)n(Cc2ccc(Cl)c(Cl)c2)c1C	·	2	·	·	·
CCOc1ccc(-c2c(C(=O)N/N=C/c3sccc3C)nnn2-c2nonc2N)cc1	-9	24*	-5	-2	-1
Cc1ccc(S(=O)(=O)Oc2ccccc2[N+](=O)[O-])cc1	·	20*	12	-6	6
CSc1nnc(-c2ccccc2)c(-c2ccccc2)n1	7	-4	9	-14	-4
Fc1cnc(N2CCOCC2)nc1N1CCOCC1	3	21*	0	-1	-5
CC(C)(C)OC(=O)NCCCCCNC(=O)c1[nH]cnc1C(=O)N[C@@H](CCCCNC(=O)OC(C)(C)C)C(=O)OC(C)(C)C	9	5	-25	-23	-4
COc1ccc(-c2cc(C(F)(F)F)nc(SCC(=O)Nc3cc(C)on3)n2)cc1OC	4	39*	4	-5	-3
CCOc1ccc(N(CC(=O)N2CCN(Cc3ccccc3)CC2)S(C)(=O)=O)cc1	3	7	-9	-2	3
CCCCc1n[nH]c(=S)n1Cc1ccc(C)cc1	10	27*	-7	9	-4
Cc1ccccc1Nc1cc(=O)oc2ccccc12	6	22*	3	0	-11
C=CCNC(=O)C1CC(=O)N(c2ccc(OCC(=O)NCc3ccccc3)cc2)C1 (stereo not drawn)	9	26*	6	-4	5
CCC(C)(C)c1nnc(NC(=O)C2CC(=O)N(CCc3ccc(F)cc3)C2)s1 (stereo not drawn)	-15	4	-5	-10	6
CCC(=O)N1CCCc2cc(S(=O)(=O)CCC(=O)Nc3ccccc3C)ccc21	45	28*	5	-11	5
COc1cc(CN(CC2CCCO2)C(=O)c2cccs2)cc(OC)c1OC (stereo not drawn)	-1	26*	10	2	-3
Cc1cccc(N2C(=O)CCC2=O)c1	4	6	-1	0	2
CN(C)CCOC(c1ccc(Cl)cc1)c1ccccn1 (stereo not drawn)	1	21*!	0	-2	-11
CSc1ncccc1C(=O)OCC(=O)Nc1ccc(C)c(S(=O)(=O)N2CCOCC2)c1	15	20*	-17	1	-9
SMILES	VLA-4 inh	CendR NRP1 mod	ATG4B inhibitor	PKA-R2B activ	PKA-R1A activ
CC(C)(C)c1ccc(C(=O)NCCN2CCOCC2)cc1	8	1	-15	-2	2
COc1ccccc1NC(=O)CCc1nc(-c2ccccc2F)no1	-1	-13	-5	10	-1
O=C(NCC(F)(F)F)C1C(=O)Nc2ccccc2C(=O)N1C1CCCC1 (stereo not drawn)	·	13	·	·	·
O=C1CCC(=O)N1c1ccc(-c2nc3sc4c(c3c(=O)o2)CCC4)cc1	10	7	3	9	6
CCOc1ccc(C(=O)NC2CCN(C(=S)Nc3ccccc3C)CC2)cc1	-10	-3	-2	7	0
O=C(NC1CCCCC1)c1[nH]c(C(F)(F)F)nc1-c1ccccc1	·	12	·	·	·
Cc1ccc(S(=O)(=O)Oc2ccc(N3C(=O)C4C5CCC(C5)C4C3=O)cc2)cc1 (stereo not drawn)	8	24*	-7	-7	5
CC(C)(C)OC(=O)[C@H](CCCCN)NC(=O)c1nc[nH]c1C(=O)NCCCCCN	14	21*	-2	-3	-1
COc1cccc(C2/C(=C(/O)c3ccccc3)C(=O)C(=O)N2CCCC(=O)O)c1 (stereo not drawn)	·	29*	-3	-5	-2
Cc1ccc(Cn2c(SCC(=O)Nc3cc(C)on3)nc3ccccc3c2=O)cc1	-2	28*	-10	11	3
CCOC(=O)c1[nH]c2ccccc2c1NC(=O)CC	29	-4	-7	-2	3
O=C(c1ccco1)N1N=C(C2CCCCC2)CC1(O)C(F)(F)F (stereo not drawn)	5	-8	-4	-3	-7
O=C(C[C@H]1C(=O)N(c2ccccc2)C[C@@H]1Cc1ccccc1)Nc1ccccc1	·	-7	·	-6	6
O=c1[nH]c(=O)n(CCCc2ccccc2)cc1-c1ccccc1	·	5	2	4	-7
O=C1C=CC(=NN=C(c2ccccc2)c2ccccc2)C=C1	·	9	·	·	·
Cc1cc(NC(=O)CCC(=O)NNC(=O)c2ccc(C(C)(C)C)cc2)no1	16	36*	-1	-10	-6
COc1cccc(NC(=O)COc2coc(CN3CCc4ccccc4C3)cc2=O)c1	1	1	0	0	-6
Cc1cccc2[nH]c3c(N4CC=C(c5ccc(F)cc5)CC4)ncnc3c12	1	-15	19	·	·
O=C(CN(c1cccc(C(F)(F)F)c1)S(=O)(=O)c1ccc(Cl)c([N+](=O)[O-])c1)NCc1ccccc1	12	15	-3	1	-2
COc1ccc(N2C(=O)C3C4C=CC(CC4)C3C2=O)c([N+](=O)[O-])c1 (stereo not drawn)	3	10	1	5	-11
Cc1ccc(NC(=O)C2CC(=O)n3c(nc4ccccc43)N2)cc1Cl (stereo not drawn)	16	-6	-1	4	3
C[C@@]12C(=O)N(CC3CC3)CC(=O)N1[C@H](/C=C/c1ccccc1)[C@@H]1C(=O)N(c3ccccc3)C(=O)[C@@H]12	8	28*	-8	-4	5
Cc1cccc(NC(=O)Cn2c(=O)n(Cc3ccco3)c(=N)c3c4c(sc32)COC(C)(C)C4)c1	2	0	15	5	-5
OCCN(CCO)c1cc2c3ccccc3ccc2c2ccccc12	·	25*	-42	-10	-4
